# Laboratory results: PubChem BioAssay AID686979 (National Center for Advancing Translational Sciences (NCATS), 2013)
# In all, about 420,000 compounds went through this assay and about 50,000 (12%) were called active. Another 26% or so got no clear call; they are omitted. The full list was thinned out, with actives kept by preference. Values without a mark were called inactive. The call rests on the fitted dose curve; in most records, active means well fitted inhibition curve with a large enough effect; inconclusive means small, poorly fitted or top-dose-only effect; inactive means flat fitted curve, though single readings scatter.
# Test: qHTS for Inhibitors of human tyrosyl-DNA phosphodiesterase 1 (TDP1): qHTS in cells in presence of CPT; further: nearly all actives have a fitted effect of over 55% in size
# Details: chicken DT40 Tdp1-/-;hTDP1 cells + 20 nM CPT, ATP luminescence, 48 h; series mostly up to 46.2 µM; activity change, negative = growth inhibition: at the top concentration
# Method in brief: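 Cell growth measured by CellTiter-Glo luminescence after a minimum 48 h, 37 C compound exposure with 20 nM CPT in Tdp1-knockout DT40 cells stably expressing hTDP1, seeded 400/well; qHTS titration format.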
# On the % scale 0 is the no-effect control and ±100 the full control effect; potency means the concentration at half of the fitted maximal effect.
Compound,"activity change, negative = growth inhibition",Potency
COc1ccccc1CN1CCNC(=O)C1CC(=O)N(C)CC1CCOCC1 (stereo unspecified),-8.06%,
CCOc1ccccc1C(=O)Nc1ccc2c(c1)N(C)C(=O)c1ccccc1S2,,4.61 µM (active)
Cc1ccc(S(=O)(=O)NCC2CCC(C(=O)N3CCOCC3)CC2)cc1 (stereo unspecified),11.6%,
CCN(C(=O)CSc1nnc(-c2ccncc2)o1)c1ccccc1,-8.99%,
CC(=O)Oc1ccc2c(c1)C(=O)c1ccccc1C2=O,-4.67%,
Nc1ncnc2c1ncn2[C@@H]1O[C@H](C(=O)N2CCSC2)[C@@H](O)[C@H]1O,-29.7%,
COc1cc(OC)c(N2CC(C(=O)Nc3cc(Cl)ccc3N3CCOCC3)CC2=O)cc1Cl (stereo unspecified),,3.66 µM (active)
Cc1ccc(CNC(=O)C(=O)c2cn(CC(=O)N3CCOCC3)c3ccccc23)cc1,6.23%,
CCOC(=O)c1cc2c(=O)n3ccccc3nc2n(CC2CCCO2)c1=NC(=O)c1ccc(C(C)(C)C)cc1 (stereo unspecified),-1.11%,
COc1ccccc1N1CCN(CC(=O)NC(=O)NCc2ccco2)CC1,-0.174%,
COc1cc(C(=O)N2CCN(C(=O)COc3cccc(C)c3)CC2)cc(OC)c1OC,10.3%,
Cc1ccc(C(=O)CSc2ccccc2C(=O)O)cc1,-2.04%,
Cc1sc2nc(COC(=O)C(NC(=O)c3ccc(Cl)cc3Cl)C(C)C)[nH]c(=O)c2c1C (stereo unspecified),-20.6%,
O=C(Nc1ccc(Cl)cc1)c1cc2nc(C3CC3)cc(C(F)(F)F)n2n1,-14.9%,
CCOc1ccc2nc(N3CCCC(C(=O)Nc4cc(C)ccc4C)C3)sc2c1 (stereo unspecified),,23.1 µM (active)
COc1ccc(NC(=O)CCCNC(=O)Cn2cnc3sc4c(c3c2=O)CCCC4)cc1OC,3.14%,
Cc1ccc(C(=O)Nc2nc(N)n(-c3ccccc3)n2)cc1,-3.52%,
O=C1C=C(c2ccnc3cc(Cl)ccc23)C[C@@H](c2ccc3c(c2)OCO3)C1,,5.8 µM (active)
Cc1ccc(CC2CC(=O)N(c3cc(C)ccc3C)C2=O)cc1 (stereo unspecified),2.68%,
COc1ccccc1-c1cc2nc(C)c(CCC(=O)O)c(C)n2n1,4.44%,
Cc1cccc(-c2noc(CCC(=O)NC3CCCC3)n2)c1,0.0036%,
NC(=O)Nc1ccc(C(=O)OCC(=O)NC2CCCc3ccccc32)cc1 (stereo unspecified),0.0893%,
C=CCCC(=O)Nc1nc(C)c(-c2csc(Nc3ccc(Cl)cc3)n2)s1,,11.6 µM (active)
CCOC(=O)N1CCN(C(=O)c2ccc(S(=O)(=O)Nc3cccc(C(F)(F)F)c3)cc2)CC1,,16.4 µM (active)
COc1ccc(CCC(=O)c2ccc(OC)cc2)cc1,3.92%,
COc1ccc(CNC(=O)COC(=O)CCS(=O)(=O)c2ccc(C)cc2)cc1OC,4.42%,

Compound,"activity change, negative = growth inhibition",Potency
COC(=O)C1C(=O)NCC1c1ccc(OC)cc1 (stereo unspecified),-2.03%,
Cc1nc2ccccc2c(=O)n1-c1ccc(NS(=O)(=O)c2ccc(F)cc2F)cc1,-12.3%,
O=c1[nH]c(N2CCOCC2)nc2ccccc12,-13%,
COc1ccc(CCNC(=O)CSc2nnc(CNC(=O)c3cccs3)o2)cc1OC,-3.57%,
Nc1ccccc1SCc1cc([N+](=O)[O-])cc2c1OCOC2,-9.92%,
COn1c(=O)c(=O)n(OC)c2ccccc21,0.332%,
Cc1cccc(-c2nc3ccccc3c(=O)n2NC(=O)Cc2ccc(Cl)cc2)c1,7.87%,
COc1ccccc1CNS(=O)(=O)c1ccc2c(c1)NC(=O)CS2,-27.9%,
COc1ccccc1NC(=O)c1ccc2nc(N3C(=O)CCC3=O)sc2c1,-8.2%,
CCOc1ccccc1C(=O)NCC(c1ccc(N(C)C)cc1)N1CCCC1 (stereo unspecified),,20.6 µM (active)
COc1ccc(C2=NO[C@@H]3C(=O)N(Cc4ccccc4)C(=O)[C@H]23)cc1OC,3.64%,
O=C(CSc1nnc(Cc2ccccc2)n1-c1ccccc1)N1CCOCC1,5.04%,
Cc1ccccc1NC(=O)Cc1nnc(SCC(=O)N2CCN(c3ccccc3)CC2)n1C,-12.8%,
CC[C@@H]1CCCCc2ccccc2[C@@H](C(=O)C[C@H](O)CC(C)=O)OC1=O,-10.9%,
COc1ccccc1CNC(=O)COC(=O)c1cccs1,-22.4%,
CCOC(=O)c1cnc(Nc2nc3ccccc3o2)nc1CSC(=S)N1CCCCC1,,0.146 µM (active)
COc1ccc(/C=C/CN2CCN(Cc3ccc(C)cc3)C(CCO)C2)cc1 (stereo unspecified),14.8%,
CC1CCN(C2=NC(=O)/C(=C/c3cn[nH]c3-c3ccccc3)S2)CC1,,inactive
Cc1noc(C)c1S(=O)(=O)N(CC(=O)Nc1ccc2c(c1)OCCO2)c1ccc(C(C)C)cc1,,20.6 µM (active)
CSc1ccc(NC(=O)Cn2nnnc2-c2ccccc2F)cc1,4.04%,
CCOC(=O)n1c(SCC(=O)N(CC)CC)nc2ccccc21,-5.32%,
COc1cc(Br)cc2cc(S(=O)(=O)c3ccccc3)c(=O)oc12,-17.1%,
COc1ccc(-n2c(CNC(=O)c3cc(C(F)(F)F)ccc3Cl)nnc2SC)cc1,21.6%,
O=C(CSc1nnc(-c2ccc([N+](=O)[O-])cc2)o1)Nc1ccccn1,-12.2%,
O=C(CCCn1c(=O)[nH]c2cc(Cl)ccc2c1=O)NCCN1CCN(c2ccccc2)CC1,,23.1 µM (active)
